The entries come from a sample that favours hits as a whole.
NTMT1 inhibitor: NTMT1 methyltransferase inhibition | NTMT1 MTase-Glo SAH luminescence, purified enzyme | actives 2.5% (n = 59,000) | Potency, µM (titrated, usually from 114 µM), without a hit: top-dose activity change, negative = inhibition, actives largely listed as inhibitors | AID 1645870 | Q9BV86;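 further: potency means the concentration at half of the fitted maximal effect; plate controls were DMSO vehicle for no effect and no enzyme for full effect; nearly all actives have a fitted effect of over 65% in size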
Target sequence (Q9BV86 whole entry, looked up): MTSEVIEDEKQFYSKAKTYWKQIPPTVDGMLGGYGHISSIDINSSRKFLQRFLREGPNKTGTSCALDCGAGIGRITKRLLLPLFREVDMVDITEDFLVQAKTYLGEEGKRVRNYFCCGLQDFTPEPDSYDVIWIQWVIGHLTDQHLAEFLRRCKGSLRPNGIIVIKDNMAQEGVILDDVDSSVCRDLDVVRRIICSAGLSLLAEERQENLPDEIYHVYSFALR
GALC G270D up: enhancers of human galactocerebrosidase G270D mutant activity in cells | Potency, µM (titrated, usually from 57.5 µM), usual class: activators | actives 0.1% (n = 45,000) | AID 1159614 | 145M-Twi-hGALC-G270D cells (Twitcher mouse brain line with human GALC G270D), HMU-beta-Gal fluorescence, 48 h | P54803; further: potency means the concentration at half of the fitted maximal effect; 0% is about no effect; nearly all actives have a fitted effect of over 65% in size
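Fluorogenic HMU-b-Gal hydrolysis (0.1 mM final, pH 5.2 citrate-phosphate with 1 mg/mL sodium taurocholate; carbonate stop buffer) measures mutant GALC activity after compound treatment of live 145M-Twi Twitcher brain cells stably carrying human GALC-G270D, with wild-type GALC line alongside; activation sought.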
FH mod: Identification of activators of human fumarate hydratase by quantitative high-throughput screening. FH coupled MDH/diaphorase resazurin fluorescence, 15 min. Potency, µM (titrated, usually from 79.9 µM), for inactives: top-dose activity change, negative = inhibition, usual class: inhibitors. actives 0.22% (n = 54,000). AID 1347055, 2019; further: potency means the concentration at half of the fitted maximal effect; on the % scale 0 is the no-effect control and ±100 the full control effect; the screen sought activators but most active calls are inhibition curves; nearly all actives have a fitted effect of over 45% in size
DYRK1A inh: blocks recombinant human DYRK1A kinase activity | recombinant DYRK1A, Kinase-Glo ATP depletion luminescence | AID 2705 | Potency, µM (highest dose often 76.9 µM), for the others: at the top dose activity change, negative = inhibition, usual class: inhibitors | shares compounds with NTMT1 inhibitor | actives 80% (n = 100)
Sfp PPTase inh: inhibits purified B. subtilis Sfp PPTase; actives 78% (n = 230); shares compounds with NTMT1 inhibitor; AID 540350; purified Sfp PPTase enzyme activity, qHTS; Potency, µM (series often up to 114 µM), for the others: top-dose activity change, negative = inhibition, hits mostly inhibitors
HM489 growth: reduces growth of B. subtilis HM489 strain; shares compounds with NTMT1 inhibitor; B. subtilis HM489 (acpS-) growth, BacTiter-Glo, 5 h; Potency, µM (doses to about 114 µM), without a hit: at the top dose activity change, negative = inhibition, usual class: inhibitors; actives 50% (n = 220)
Sfp gel opt: Sfp PPTase inhibition, gel-based detection; shares compounds with NTMT1 inhibitor; purified Sfp PPTase, gel-based product detection; Potency, µM (series often up to 250 µM), without a hit: at the highest dose activity change, negative = inhibition, most hits filed as inhibitors; actives 54% (n = 220); AID 540355
Sfp inh gel: confirmation of Bacillus subtilis Sfp PPTase inhibitors; shares compounds with NTMT1 inhibitor; purified Sfp PPTase, gel-based product detection; Potency, µM (top dose mostly 250 µM), for inactives: at the highest dose activity change, negative = inhibition, usual class: inhibitors; actives 90% (n = 45); AID 602362
Sfp inh SAR2: inhibits B. subtilis Sfp PPTase in second SAR round. shares compounds with NTMT1 inhibitor. purified Sfp enzyme, PPTase activity, qHTS. Potency, µM (doses to about 57.1 µM), inactives show top-dose activity change, negative = inhibition, actives largely listed as inhibitors. actives 87% (n = 230). AID 602370
hGST A1-1 inh: counter-screen for Sfp PPTase inhibitors: hGST A1-1 inhibition; shares compounds with NTMT1 inhibitor; hGST A1-1 enzyme activity counter-screen, qHTS; Potency, µM (doses to about 114 µM), for inactives: top-dose activity change, negative = inhibition, usual class: inhibitors; 55 tested, under 10 active
USP2a K63: USP2a inhibition confirmed on K63 diubiquitin | shares compounds with NTMT1 inhibitor | AID 652172 | actives 80% (n = 30) | Potency, µM (doses to about 57.5 µM), for inactives: at the highest dose activity change, negative = inhibition, hits mostly inhibitors | USP2 cleavage of DiUb K63-3IQF, fluorescence kinetic
Casp6 inh: selectivity of USP2a inhibitors: human caspase-6 inhibition; shares compounds with NTMT1 inhibitor; Caspase 6 enzyme, Caspase-Glo 6 luminescence; activity change, negative = inhibition, % at 46.1 µM; 30 tested, under 10 active
HSD17B4 inh: HSD17B4 (human) inhibition, HPGD counter-screen | shares compounds with NTMT1 inhibitor | purified HSD17B4, estradiol/NAD+, NADH fluorescence | Potency, µM (highest dose often 57.1 µM), inactives show at the highest dose activity change, negative = inhibition, actives largely listed as inhibitors | actives 10% (n = 230) | AID 743187
ALDH1A1 inh: ALDH1A1 (human) inhibition, HPGD counter-screen | actives 93% (n = 230) | recombinant ALDH1A1, NADH fluorescence, propionaldehyde/NAD+ | Potency, µM (doses to about 57.1 µM), for inactives: at the top dose activity change, negative = inhibition, actives largely listed as inhibitors | shares compounds with NTMT1 inhibitor
Numbers without * were called inactive; i = inactive; ? = inconclusive; . = no result given; [ ] = dose if it differs, or a comment. The call rests on the fitted dose curve; in most records, active means well fitted curve in the direction sought with a large enough effect; inconclusive means small, poorly fitted or top-dose-only effect, or another doubt; inactive means no such curve, though single readings can be large; an effect the other way counts as inactive or inconclusive.

SMILES	NTMT1 inhibitor	GALC G270D up	FH mod	others
Cc1c(CN2CCC(Nc3ncnc4sc(CC(F)(F)F)cc34)CC2)ccc2c1cc(C#N)n2Cc1cn[nH]c1	4%	.	.
CCCC(CCC)C(=O)Nc1ccn([C@@H]2O[C@H](CO)[C@@H](O)C2(F)F)c(=O)n1	-1%[57.5 µM]	.	6%
O=C1CCCC2=C1C(c1cnccc1C(F)(F)F)N=C(Nc1nc3ccccc3o1)N2 (stereo unspecified)	8%	.	.
Cc1ccc(S(=O)(=O)Nc2ccc(Cl)cc2C(=O)Nc2nc(-c3ccccc3)cs2)cc1	?	.	.	USP2a K63=1.2µM*;Casp6 inh=0
C=C1CCC2C(C)(C)CC(O)CC2(C)C1CCC(C)CC(=O)O (stereo unspecified)	6%[29.8 µM]	.	3%[53.3 µM]
O=C(NC1Cc2ccccc2N(C[C@@H](O)CO)C1=O)c1cc2cc(Cl)sc2[nH]1 (stereo partly specified)	-6%[57.5 µM]	.	2%
CC1(C)CCCC2(C)c3c4c(c(=O)oc(=O)c3=CCC12)=CCC1C(C)(C)CCCC41C (stereo unspecified)	16%[29.8 µM]	.	1%[53.3 µM]
CC(C)(C)OC(=O)N1CCN(c2ccc(NCc3ncc(-c4ccc(C#N)cc4)s3)cc2)CC1	-1%[57.5 µM]	.	.
Cc1ccc(S(=O)(=O)Nc2ncccc2C(=O)Nc2nc(-c3ccccc3)cs2)cc1	.	.	.	USP2a K63=3.4µM*;Casp6 inh=-4
N#CN1CCC[C@@H](n2nc(-c3ccc(Oc4ccc(F)cc4F)cc3)c(C(N)=O)c2N)C1	8%[57.5 µM]	.	-3%
CCn1c2ccccc2c2cc(CNC)ccc21	-6%[57.5 µM]	.	1%
COc1ccnc(NC(=S)N2CCN(c3ccc(Cl)cc3Cl)CC2)c1	?	.	.	Sfp PPTase inh=3µM*;HM489 growth=13µM*;Sfp gel opt=7.9µM*;Sfp inh gel=3.4µM*;Sfp inh SAR2=0.46µM*;hGST A1-1 inh=4%;HSD17B4 inh=-6%;ALDH1A1 inh=4.3µM*
CC(c1ccco1)N(C)c1ncnc2ccc(-c3ccc4c(c3)OCO4)cc12 (stereo unspecified)	.	.	.	DYRK1A inh=0.26µM*

High-throughput results as filed in PubChem BioAssay.
